High-throughput results as filed in PubChem.
The sample as a whole holds a higher share of hits than the screen did.
GALK inhibitor = blocks human galactokinase activity; Purified GALK, Kinase-Glo residual ATP luminescence; Potency, µM (doses to about 57.5 µM), usual class: inhibitors; hit rate 0.007% among 270,000; AID 1868
Target sequence (P51570 whole entry, looked up): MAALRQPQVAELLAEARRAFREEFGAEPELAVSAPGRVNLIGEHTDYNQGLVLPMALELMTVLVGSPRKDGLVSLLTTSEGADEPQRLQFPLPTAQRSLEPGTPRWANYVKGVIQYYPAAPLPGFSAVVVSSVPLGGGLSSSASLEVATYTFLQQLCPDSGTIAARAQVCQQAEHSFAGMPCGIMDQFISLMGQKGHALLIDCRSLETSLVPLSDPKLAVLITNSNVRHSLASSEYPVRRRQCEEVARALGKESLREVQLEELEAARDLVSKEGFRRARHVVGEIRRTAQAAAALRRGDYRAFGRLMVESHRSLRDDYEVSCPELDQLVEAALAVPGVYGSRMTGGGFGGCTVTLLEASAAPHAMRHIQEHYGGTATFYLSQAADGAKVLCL
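Kinase-Glo Plus luminescence measured ATP left after a 1 h room-temperature reaction. The reaction used 5 nM GALK, 100 uM galactose and 35 uM ATP at pH 8.0 (20 mM HEPES, 5 mM MgCl2, 60 mM NaCl, 1 mM DTT, 0.01% BSA).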
Menin-MLL TR inh = inhibitors of human menin-MLL interaction, mutant MLL peptide | hit rate 0.23% among 270,000 | AID 1768 | O00255 | Menin + Texas Red MLL mutant peptide, fluorescence polarization | Potency, µM (titrated, usually from 61.6 µM), hits mostly inhibitors; active = well fitted inhibition curve with a large enough effect in the polarisation, with a control signal flat, not every such curve was filed as active; inconclusive = small, poorly fitted or top-dose-only effect, or effect the other way, or a change in a side signal; inactive = no such curve, though single readings can be large or run the other way; the % refers to the polarisation
Menin-MLL FL inh = menin-MLL binding inhibition, fluorescein peptide. Fluorescence polarization, fluorescein-MLL peptide displacement from menin. AID 1766. FP activity change, % at 61.4 µM. 290,000 tested, under 10 active; active = well fitted curve in the direction sought with a large enough effect in the polarisation, not every such curve was filed as active; inconclusive = small, poorly fitted or top-dose-only effect, or effect the other way, or a change in a side signal; inactive = no such curve, though single readings can be large or run the other way; the % refers to the polarisation
CXXC DNA block = inhibitors of human MLL CXXC domain-DNA interaction; Q03164; MLL-CXXC / FITC-HOXA9 DNA fluorescence polarization; Potency, µM (highest dose often 115 µM), usual class: inhibitors; hit rate 0.037% among 290,000; active = well fitted inhibition curve with a large enough effect in the polarisation, with a control signal flat, not every such curve was filed as active; inconclusive = small, poorly fitted or top-dose-only effect, or effect the other way, or a change in a side signal; inactive = no such curve, though single readings can be large or run the other way; the % refers to the polarisation
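Purified MLL-CXXC (added from a 7 uM solution) was preincubated 5 min at ambient with pinned compounds in 50 mM Tris-HCl pH 7.5, 50 mM NaCl, 1 mM DTT, 0.05% BSA. Fluorescein-labeled HOX-A9 DNA (50 nM solution) followed, 30 min, then polarization read.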
ASM inhibitor = inhibitors of human secretory acid sphingomyelinase. Potency, µM (series often up to 57.5 µM), usual class: inhibitors. hit rate 0.006% among 340,000. AID 504937. P17405. placental ASM, HMU-PC fluorogenic substrate, 60 min
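HMU-PC0 cleavage (9 uM final) by human placental ASM, 60 min at 37 °C following 10 min compound exposure at RT; stopped at pH 10, fluorescence Ex 386/Em 447 nm.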
Numbers stand for hits; . = inactive; ? = inconclusive; / = not tested or not shown; [ ] = remark or other dose. Unless noted, calls follow the shape of the dose curve; as a rule, active = well fitted curve in the direction sought with a large enough effect; inconclusive = small, poorly fitted or top-dose-only effect, or another doubt; inactive = no such curve, though single readings can be large; an effect the other way counts as inactive or inconclusive.

SMILES	GALK inhibitor	Menin-MLL TR inh	Menin-MLL FL inh	CXXC DNA block	ASM inhibitor
CCCCC(=O)OCC(=O)[C@]1(O)Cc2c(O)c3c(c(O)c2[C@H](OC2CC(NC(=O)C(F)(F)F)C(O)C(C)O2)C1)C(=O)c1c(OC)cccc1C3=O (stereo not given in full)	/	28.2µM	.	.	/
CCCCCCN1CC(=O)N2Cc3[nH]c4ccccc4c3C[C@H]2C1=O	/	.	.	.	.
COc1ccc(/C=N/NC(=O)c2[nH]c3ccc(Cl)cc3c2-c2ccccc2)c(C(=O)O)c1OC	.	?	.	.	14.1µM
COC(=O)N[C@@H](c1ccc(Br)cc1)C(C(=O)OC)C(=O)OC	/	.	.	/	/
CC(=O)Nc1ccc(NC(=O)c2ccc(N(C)S(=O)(=O)c3ccc(C)cc3)cc2)cc1	.	/	/	.	.
CC(=O)OC[C@@H]1O[C@H](CCO/N=C(\C)CCC(=O)OC[C@@H]2O[C@H](C#Cc3ccccc3)C=C[C@@H]2Oc2ccc(C)cc2)C=C[C@@H]1OC(C)=O	/	.[11.7 µM]	.[11.7 µM]	/	/
O=C1CCCC2=C1C1(CCCCC1)N=C(Nc1nc3ccccc3o1)N2	22.4µM	.	.	.	.
CC(=O)N1CCC2(CCCN(c3cccc(-c4ccccc4)c3)C2)CC1	/	.	.	/	/
COc1ccc(Cn2ccnc2)cc1Br	.	.	.	.	.
Cc1cc(NC(=O)CCCN2C(=O)/C(=C/c3cccs3)SC2=S)no1	.	17.8µM	.	.	.
CCn1cc([N+](=O)[O-])c(C(=O)N2N=C(c3ccc4ccccc4c3)CC2c2cc(Br)ccc2O)n1 (stereo not given)	.	11.2µM	.	.	.
CC[C@@]12C(=O)N(c3ccc(C)cc3)C(=O)N1[C@H](c1cccc(C)c1)[C@@H]1C(=O)N(Cc3ccccc3)C(=O)[C@@H]12	/	/	/	/	.
COc1ccc(OCC(O)CN2CCN(c3ccc(OC)cc3)CC2)cc1 (stereo not given)	.	35.5µM	.	.	.
C[C@@H]1/C=C\CC(=O)OC[C@H](C)C(=O)N[C@@H](Cc2ccccc2)C(=O)OC1	/	.[11.7 µM]	.[11.7 µM]	/	/
COc1ccc(Oc2ncc3nc(CCc4ccccc4)c(=O)n(C[C@H]4CCCO4)c3n2)cc1	/	.	.	/	/
CCn1cc([N+](=O)[O-])c(C(=O)N2N=C(c3ccc(Cl)c(Cl)c3)CC2c2ccccc2O)n1 (stereo not given)	.	.	.	.	?
COc1ccc(/C=N/Nc2cc(C)nc3ccc(Br)cc23)cc1	.	15.8µM	.	.	.
COc1ccc(N(CC(O)Cn2c3ccccc3c3ccccc32)S(=O)(=O)c2ccccc2)cc1 (stereo not given)	.	25.1µM	.	.	.
COc1ccc(NCc2ccc(OC)c(Cn3ccnc3)c2)c(OC)c1	.	12.6µM	.	.	.
O=C(NCC(c1ccco1)N1CCCC1)c1cn(-c2ccccc2)nc1-c1ccc(F)cc1 (stereo not given)	/	/	/	/	.
COc1ccc(N2CCN(CC(O)COc3ccc(F)cc3)CC2)cc1 (stereo not given)	.	20µM	.	.	.
CS(=O)(=O)N(CC(O)Cn1c2ccccc2c2ccccc21)c1ccccc1 (stereo not given)	.	.	.	.	.
COc1ccccc1CNCCCCCCNCCCCCCCCNCCCCCCNCc1ccccc1OC	/	?	?	.	/
NC(=O)c1ccc(NC(=O)COC(=O)c2c3c(nc4ccccc24)/C(=C\c2cccs2)CCC3)cc1	.	?	.	.	.
COc1ccc(/C=N/NC(=O)c2[nH]c3ccc(Br)cc3c2-c2ccccc2)c(C(=O)O)c1OC	.	/	.	.	?
SMILES	GALK inhibitor	Menin-MLL TR inh	Menin-MLL FL inh	CXXC DNA block	ASM inhibitor
CCn1c2ccccc2c2cc(/C=N/NC(=O)c3ccccc3)ccc21	.	25.1µM	.	.	.
COc1ccc(C(=O)Nc2ccccc2C(=O)NC(Cc2ccc(O)cc2)C(=O)NNC(=O)c2ccccc2Cl)cc1 (stereo not given)	.	28.2µM	.	.	.
Cc1ccc(Nc2nc(Nc3ccc(C)cc3)nc(SC3=NCCS3)n2)cc1	.	39.8µM	.	.	.
O=C(Nc1ccc(NC(=O)c2ccc(S(=O)(=O)c3ccccc3)cc2)cc1)c1ccccc1	.	10µM	.	.	.
COc1cccc2c1C(=O)c1c(O)c3c(c(O)c1C2=O)CC(O)(C(=O)CO)CC3OC1CC(N(C)C)C(O)C(C)O1 (stereo not given)	/	/	/	/	.
COc1ccc(COC(=O)N/N=C2/C[C@@H](O)[C@@H](O)[C@@H]3[C@@H]4C(=O)N(C5CCCCC5)C(=O)[C@H]4CC[C@@H]23)cc1	/	.[11.7 µM]	.[11.7 µM]	/	/
COC(=O)C/C=C\[C@@H](C)[C@@H](/C=N\OC[C@@H](O)[C@H]1O[C@H]2OC(C)(C)O[C@H]2[C@@H]1O)OC	/	.[11.7 µM]	.[11.7 µM]	/	/
COc1ccc(N2CCN(C(=O)c3cc(=O)c4cc(C)cc(C)c4o3)CC2)cc1	.	11.2µM	.	.	.
C[C@H](N)C(=O)NCC(=O)N[C@H]1CSSC[C@@H](C(=O)O)NC(=O)[C@H](CO)NC(=O)[C@H]([C@@H](C)O)NC(=O)[C@H](Cc2ccccc2)NC(=O)[C@H]([C@@H](C)O)NC(=O)[C@H](CCCCN)NC(=O)[C@H](Cc2c[nH]c3ccccc23)NC(=O)[C@H](Cc2ccccc2)NC(=O)[C@H](Cc2ccccc2)NC(=O)[C@H](CC(N)=O)NC(=O)[C@H](CCCCN)NC1=O	/	.	/	/	/
COc1ccc(N2CCN(CC(O)COC(c3ccc(F)cc3)c3ccc(F)cc3)CC2)cc1 (stereo not given)	.	17.8µM	.	.	.
Cc1ccccc1Nc1nc(Nc2ccccc2C)nc(SC2=NCCS2)n1	.	.	.	.	.
O=C1c2ccccc2C(=O)c2c(Nc3ccc(CCO)cc3)ccc(O)c21	/	?	.	.	.
Cc1cccc([C@@H]2[C@@H]3C(=O)N(Cc4ccccc4)C(=O)[C@@H]3[C@]3(Cc4ccc(Cl)cc4)C(=O)N(c4ccc(Br)cc4)C(=O)N23)c1	/	20µM	.	.	.
COc1ccccc1NC(=O)Cn1nnc(-c2ccccc2NC(=O)c2cc3ccccc3oc2=O)n1	.	20µM	.	.	.
COc1cccc(/C=N/NC(=O)c2cc(-c3cccn3C)n[nH]2)c1	/	35.5µM	.	.	.
CN(C)c1ccc(NC(=O)C2C3C=CC(C3)C2C(=O)O)cc1 (stereo not given)	.	20µM	.	?	.
CCc1cccc(C)c1NC(=O)COC(=O)c1c2c(nc3ccccc13)/C(=C\c1cccs1)CCC2	.	14.1µM	.	.	.
CN(c1ccccc1)S(=O)(=O)c1ccc(NC(=O)c2ccc(-c3ccccc3)cc2)cc1	.	28.2µM	.	.	.
CCCCCCCCCCCCCC[C@@H](O)[C@@H](O)[C@@H](N)CO	/	.	.	/	/
